Inconclusive results are not listed. The source made the active and inactive calls. Unless noted, calls follow the shape of the dose curve; as a rule, active = well fitted cell-killing curve with a large enough effect; inconclusive = small, poorly fitted or top-dose-only effect, or effect the other way; inactive = no such curve, though single readings can be large or run the other way.

Test [1] in a line: Quantitative High-Throughput drug screen in 47 multiple myeloma cell lines against the NCATS MIPE library collection: KMS34_JCRB cell viability assay (AID 1918985). Also: potency is read from the fitted curve at half-maximal effect; nearly all actives have a fitted effect of over 40% in size. In a few lines: (§1)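 500 cells/well; MIPE 4.0 drugs pin-transferred; 48 h, 37C, 5% CO2. CellTiter-Glo, 5 min RT, luminescence. Controls: DMSO 100%, media 0%.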
Test [2] is described as follows: Quantitative High-Throughput drug screen in 47 multiple myeloma cell lines against the NCATS MIPE library collection: OCIMY7_PLB cell viability assay (AID 1918987). Also: potency is read from the fitted curve at half-maximal effect; nearly all actives have a fitted effect of over 65% in size. In a few lines: as §1
A short description of test [3]: Quantitative High-Throughput drug screen in 47 multiple myeloma cell lines against the NCATS MIPE library collection: OCIMY5_PLB cell viability assay (AID 1918988). Also: potency is read from the fitted curve at half-maximal effect; nearly all actives have a fitted effect of over 65% in size. A digest of the protocol: as §1
Test [4] in a line: Quantitative High-Throughput drug screen in 47 multiple myeloma cell lines against the NCATS MIPE library collection: OPM1_PLB cell viability assay (AID 1918989). Also: potency is read from the fitted curve at half-maximal effect; nearly all actives have a fitted effect of over 40% in size. In a few lines: as §1
Test [5] is described as follows: Quantitative High-Throughput drug screen in 47 multiple myeloma cell lines against the NCATS MIPE library collection: U266_ATCC cell viability assay (AID 1919864). Also: potency is read from the fitted curve at half-maximal effect; nearly all actives have a fitted effect of over 35% in size. A digest of the protocol:
as §1

Test [6] is described as follows: Quantitative High-Throughput drug screen in 47 multiple myeloma cell lines against the NCATS MIPE library collection: XG6_PLB cell viability assay (AID 1919865). Also: potency is read from the fitted curve at half-maximal effect; nearly all actives have a fitted effect of over 40% in size. A digest of the protocol:
as §1

A short description of test [7]: Quantitative High-Throughput drug screen in 47 multiple myeloma cell lines against the NCATS MIPE library collection: XG1_PLB cell viability assay (AID 1919866). Also: potency is read from the fitted curve at half-maximal effect; nearly all actives have a fitted effect of over 35% in size. In a few lines:
as §1

Test [8] can be described thus: Quantitative High-Throughput drug screen in 47 multiple myeloma cell lines against the NCATS MIPE library collection: VP6_DJ cell viability assay (AID 1919867). Also: potency is read from the fitted curve at half-maximal effect; nearly all actives have a fitted effect of over 40% in size. A digest of the protocol:
as §1

A short description of test [9]: Quantitative High-Throughput drug screen in 47 multiple myeloma cell lines against the NCATS MIPE library collection: UTMC2_PLB cell viability assay (AID 1919868). Also: potency is read from the fitted curve at half-maximal effect; nearly all actives have a fitted effect of over 55% in size. To be noted: CellTiter-Glo ATP luminescence, 48 h; viability (% of DMSO control): at 45.8 µM (top of the series) unless noted. In a few lines:
as §1

Test [10] can be described thus: Quantitative High-Throughput drug screen in 47 multiple myeloma cell lines against the NCATS MIPE library collection: PE2_PLB cell viability assay (AID 1919869). Also: potency is read from the fitted curve at half-maximal effect; nearly all actives have a fitted effect of over 35% in size. A digest of the protocol:
as §1

Test [11] is described as follows: Quantitative High-Throughput drug screen in 47 multiple myeloma cell lines against the NCATS MIPE library collection: PCM6_Riken cell viability assay (AID 1919870). Also: potency is read from the fitted curve at half-maximal effect; nearly all actives have a fitted effect of over 30% in size. In a few lines: as §1
Test [12] in a line: Quantitative High-Throughput drug screen in 47 multiple myeloma cell lines against the NCATS MIPE library collection: OPM2_DSMZ cell viability assay (AID 1919872). Also: potency is read from the fitted curve at half-maximal effect; nearly all actives have a fitted effect of over 30% in size. In a few lines: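 Myeloma cells (500 per well) were exposed to MIPE 4.0 compounds by pin transfer and incubated 48 hours at 37C, 5% CO2. Viability was read as ATP by CellTiter-Glo luminescence, normalised to DMSO (100%) and media-only (0%) wells.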

Test [13] is described as follows: Quantitative High-Throughput drug screen in 47 multiple myeloma cell lines against the NCATS MIPE library collection: KMS11_JCRBsus cell viability assay (AID 1919873). Also: potency is read from the fitted curve at half-maximal effect; nearly all actives have a fitted effect of over 50% in size. In a few lines:
as §1

Test [14] in a line: Quantitative High-Throughput drug screen in 47 multiple myeloma cell lines against the NCATS MIPE library collection: KMS28BM_JCRB cell viability assay (AID 1919874). Also: potency is read from the fitted curve at half-maximal effect; nearly all actives have a fitted effect of over 35% in size. A digest of the protocol: as §1
Test [15] in a line: qHTS drug screen for cell cycle checkpoint inhibitors in PARPi-resistant BRCA-mutant ovarian cancer cell lines. (AID 1963452; calls by dose curve). To be noted: PEO1/OlaR viability, CellTiter-Glo luminescence, 96 h, stronger effect = lower value. A digest of the protocol:
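PEO1, PEO4 and PEO1/OlaR ovarian cancer cells, 600 per well, exposed 96 h at 37C to a dilution series. Viability read by CellTiter-Glo luminescence, normalized to DMSO and empty wells; activity summarized as Z-AUC.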
(In qHTS, concentration-response curves come from the screen itself.)

Setting [16] is: measured here: PEO1 parental Z-AUC.

Turning to `CC1(C)OC2=C(C(=O)c3ccccc3C2=O)[C@H](NCc2ccccc2)[C@H]1O`, the Potency in [1] is 4.18 µM (active); in test [2], 1.32 µM (active); in test [3], 3.32 µM (active); in test [4] it was 2.35 µM (active); in [5], 2.64 µM (active); in test [6], 0.935 µM (active). In addition, the Potency in [7] was 1.48 µM (active); in test [8] it was 3.32 µM (active); in test [9], 2.35 µM (active); in [10], 3.32 µM (active); in test [11], 2.35 µM (active); in [12] it was 8.33 µM (active). The Potency in test [13] was 3.72 µM (active); in [14], 2.96 µM (active).
`CC[C@H](CO)Nc1nc(NCc2ccccc2)c2ncn(C(C)C)c2n1`: the Potency in test [1] was 26.4 µM (active); in test [2], 16.6 µM (active); in test [3], 18.7 µM (active); in [4], 23.5 µM (active); in test [5], 23.5 µM (active); in [6], 14.8 µM (active). The Potency is 16.6 µM (active) in [7]; 18.7 µM (active) in test [8]; 23.5 µM (active) in [9]; 14.8 µM (active) in test [10]; 9.35 µM (active) in test [11]; 20.9 µM (active) in test [13]. Further, the Z-AUC was 0.956 (inactive) in [15], 1.03 in test [15] (setting [16]) and 1.29 in test [15] (measured here: PEO4 Z-AUC).
On to `CNC(=O)c1ccccc1Nc1nc(Nc2ccc(N3CCOCC3)cc2OC)ncc1Cl`, for which the Potency was 0.935 µM (active) in [1]; 0.332 µM (active) in [2]; 1.32 µM (active) in test [3]; 5.26 µM (active) in test [4]; 13.2 µM (active) in test [5]; 6.62 µM (active) in [7]. The Potency in test [8] is 0.526 µM (active); in test [9], 0.209 µM (active); in [10], 1.18 µM (active); in test [12], 4.18 µM (active); in test [13], 0.372 µM (active); in test [14], 0.935 µM (active). In addition, the Z-AUC was 0.733 (inactive) in [15], 0.134 in [15] (setting [16]) and 0.16 in [15] (measured here: PEO4 Z-AUC).
On to `CC1(O)CC(c2nc(-c3ccc4ccc(-c5ccccc5)nc4c3)c3c(N)nccn23)C1` (stereo unspecified), for which the Potency is 0.59 µM (active) in [1]; 0.209 µM (active) in test [2]; 0.235 µM (active) in test [3]; 18.7 µM (active) in [4]; 5.9 µM (active) in test [7]; 0.166 µM (active) in test [8]. Besides, the Potency in test [9] was 0.166 µM (active); in [10] it was 1.66 µM (active); in test [11], 14.8 µM (active); in test [12] it was 18.7 µM (active); in test [13] it was 0.187 µM (active); in test [14] it was 0.148 µM (active). Besides, the Z-AUC in test [15] was -2.04 (inactive); in test [15] (setting [16]) it was -0.993; in [15] (measured here: PEO4 Z-AUC), -1.72.
As for `Cc1cc(Nc2cc(N3CCN(C)CC3)nc(Sc3ccc(NC(=O)C4CC4)cc3)n2)n[nH]1`, the Potency in test [1] was 14.8 µM (active); in test [2], 0.296 µM (active); in [3], 5.26 µM (active); in [4] it was 5.9 µM (active); in test [5], 16.6 µM (active); in test [6], 13.2 µM (active). For the same compound, the Potency in test [7] is 4.18 µM (active); in [8], 18.7 µM (active); in test [9], 0.001 µM (active); in test [10] it was 14.8 µM (active); in test [11], 23.5 µM (active); in test [12], 20.9 µM (active). The results for the Potency in test [13] and in [14] were 2.35 µM (active) and 6.62 µM (active), respectively. Also, the values for the Z-AUC in test [15], in test [15] (setting [16]) and in test [15] (measured here: PEO4 Z-AUC) were 0.654 (inactive), -0.131 and -0.437, respectively.

The record behind these values is PubChem BioAssay (NCATS).
